Compound activity as filed in PubChem.
In the library only some 3.6% were active in any assay of this set; here they are far more common.
Mtb FBA inh = inhibits M. tuberculosis FBA enzyme; P9WQA3; purified M. tuberculosis FBA, fluorescence read-out; inhibition, % at 1 µM; 360,000 compounds, 2.3% hits; in the data active = inhibition above about 27%;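 also: 0% = vehicle and 100% = reference inhibitor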
Target sequence (P9WQA3 whole entry, looked up): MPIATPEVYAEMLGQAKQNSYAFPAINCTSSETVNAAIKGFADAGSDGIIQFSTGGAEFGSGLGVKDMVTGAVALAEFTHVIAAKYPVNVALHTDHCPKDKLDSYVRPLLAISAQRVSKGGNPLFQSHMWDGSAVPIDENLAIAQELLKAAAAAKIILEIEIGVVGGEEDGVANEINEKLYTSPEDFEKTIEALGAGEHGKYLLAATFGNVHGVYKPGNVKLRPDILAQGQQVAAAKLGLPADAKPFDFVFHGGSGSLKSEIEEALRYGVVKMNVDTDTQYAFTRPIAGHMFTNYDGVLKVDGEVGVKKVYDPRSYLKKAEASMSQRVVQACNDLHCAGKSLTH
DUSP3 inh = DUSP3 (human) phosphatase inhibition. AID 1654. inhibition, % at 13.3 µM. P51452. recombinant VHR phosphatase, pNPP absorbance. 290,000 compounds, 0.52% hits; in the data active = inhibition above about 50%
Mtb hypoxia inh = Mtb hypoxia fluorescent reporter inhibition | fluorescence inhibition, % (concentration not given with the values) | M. tuberculosis hypoxia-regulated fluorescent reporter, fluorescence | 300,000 compounds, 0.1% hits | AID 1159583; in the data active = fluorescence inhibition mostly above about 23%, no sharp cut-off; inactive = mostly below about 17%
GDH-TPI counter = inhibits GDH-TPI coupling enzymes, artifact for Mtb FBA screen | GDH-TPI coupled enzyme counterscreen, NADH absorbance | AID 588335 | inhibition, % at 4.8 µM | 360,000 compounds, 1.2% hits; in the data active = inhibition above about 30%;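 also: 0% = DMSO wells and 100% = wells lacking the enzyme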
Mtb betalactam = beta-lactam sensitization of Mtb H37Rv | M. tuberculosis H37Rv growth with meropenem, percent inhibition | inhibition, % at 25 µM | 330,000 compounds, 0.27% hits | AID 434955; call rule not given here;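 also: growth measured after seven days incubation then overnight dye step; 0% = bacteria only wells and 100% = bacteria with antibiotic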
The depositor's hits bear a star; ? = inconclusive; . = no result shown; + = active, no number.

SMILES	Mtb FBA inh	DUSP3 inh	Mtb hypoxia inh	GDH-TPI counter	Mtb betalactam
O=C1OC(c2ccc(Cl)cc2)=N/C1=C\N1CC2CC(C1)c1cccc(=O)n1C2 (configuration not stated)	2	-1	5	60*	-4
COCCn1c(N)c(C(=O)OCc2ccccc2)c2nc3ccccc3nc21	+	0	1	0	10
CC1CC(=O)NN=C1c1ccc(N(C)C)c([N+](=O)[O-])c1 (configuration not stated)	-5	3	1	37*	-10
COCCCn1c(=NC(=O)c2ccncc2)c(C#N)cc2c(=O)n3cccc(C)c3nc21	+	9	-2	7	2
Cc1ccc(C2=NNC(c3cccc(F)c3)S2)cc1 (configuration not stated)	4	-14	5	-1	9
C/C(=N/NC(=O)c1nnn(-c2nonc2N)c1COc1ccccc1)c1ccccc1Cl	0	57*	.	5	0
CN(C)c1cccc(C(=O)NN=Cc2ccsc2)c1	.	.	5	.	.
O=c1cc(CN2CCN(S(=O)(=O)c3ccc4c(c3)OCCO4)CC2)c2ccc(O)cc2o1	199*	15	-2	20	-2
O=C(C(=O)c1ccc(O)c(O)c1)c1ccc(O)c(O)c1	-6	.	18	78*	.
Cc1ccc(-c2csc(NN=Cc3ccco3)n2)c(C)c1	.	.	-8	.	.
Cc1cccc(N=Cc2c(O)n(C)c(=O)n(C)c2=O)c1	-2	-12	12	36*	-3
CCCCc1cc(=O)oc2c(CN(C)C)c(O)c(Cl)cc12	.	10	7	12	?
Cc1cnn(-c2cc(NN=Cc3ccc(F)cc3)ncn2)c1	.	.	-7	.	.
Cc1ccc(S(N)(=O)=O)cc1NC(=O)c1ccc2c3c(cccc13)CC2	-2	57*	1	29	6
Cn1cnnc1SCc1ccc(C(=O)N=Nc2c(O)n(C)c3ccccc23)cc1	2	6	8	33*	-2
CC1CN(C(C)CO)C(=O)c2cc(NS(C)(=O)=O)ccc2OC1CN(C)CC1CCCCC1 (configuration not stated)	.	.	6	.	.
COc1ccc2[nH]c3c(c2c1)CC(C)NC3=O (configuration not stated)	121*	43	6	15	6
O=C(C=Cc1ccccc1)N1CCC(Cc2ccccc2)CC1	.	.	4	.	.
CC1CN(C(C)CO)C(=O)c2cccc(NC(=O)NC3CCCCC3)c2OC1CN(C)S(=O)(=O)c1cccs1 (configuration not stated)	.	.	5	.	.
CN(C(=O)COC(=O)c1ccccc1NCc1ccco1)c1c(N)n(Cc2ccccc2)c(=O)[nH]c1=O	115*	.	9	2	-4
CCN(CC)Cc1c(O)ccc2cc(-c3nc4ccccc4n3C)c(=O)oc12	+	.	2	12	13
Cc1cc(=O)oc2cc3c(cc12)OCO3	+	-8	-8	20	-3
Cc1cc(N2CCOCC2)nc2ccccc12	26	9	.	15	-8
Cc1cc2nc(CO)[nH]c2cc1C	5	-8	13	3	0
c1ccc(-c2c(-c3ccccc3)n(Cc3ccco3)c3ncnc(NCCCn4ccnc4)c23)cc1	9	11	19	2	100
SMILES	Mtb FBA inh	DUSP3 inh	Mtb hypoxia inh	GDH-TPI counter	Mtb betalactam
CC(/C=C/c1ccco1)=N/NC(=O)c1ccccc1Cl	-1	2	.	32*	10
C=C(C)C1CC=C(C)C(=NNC(=O)CCC(=O)Nc2ccccc2Cl)C1 (configuration not stated)	.	.	-4	.	.
COc1ccccc1NS(=O)(=O)c1cccc(C(=O)N/N=C/c2ccc(N3CCOCC3)cc2)c1	1	-7	.	34*	-2
O=C(c1ccccn1)N(Cc1cc2ccccc2[nH]c1=O)C1CCCCC1	+	23	.	10	1
COc1ccc(C(=O)Cn2c(C(=O)/C=C/c3ccccc3)nc3ccccc32)cc1	-3	31	5	32*	-5
CCOc1ccccc1N1CCN(C(=O)C2c3ccccc3Oc3ccccc32)CC1	0	50*	9	2	-8
CCC(=O)N1N=C(c2ccc(NS(=O)(=O)CC)cc2)CC1c1ccc(C)cc1 (configuration not stated)	+	20	-7	5	7
Cn1cccc1-c1cc(C(=O)NN=CC=Cc2ccccc2)[nH]n1	.	.	-1	.	.
CNc1nc(NN=Cc2cc3c(cc2[N+](=O)[O-])OCO3)nc(Nc2ccccc2)n1	.	.	12	.	.
CNC(=O)C(C)C1C[C@@]1(C)C(NC(=O)OCc1ccccc1)c1ccccc1 (some centres not stated)	.	.	22	.	.
COc1cc(/C=N/N2C(=O)CSC2=S)ccc1O	-9	8	.	38*	-2
Cc1nnc(NN=Cc2cccs2)[nH]c1=O	.	.	9	.	.
N#Cc1nc(-c2cccs2)oc1NCc1ccc(Cl)cc1	+	12	.	7	-6
CCN1CCN(c2ccc(S(=O)(=O)N3CCCCC3)cc2NC(=O)/C=C/c2ccc(OC)c(OC)c2)CC1	-3	.	7	20	3
Cn1ccc2c(-c3ccc(CO)cc3)cc3c(c21)C1CCC3O1 (configuration not stated)	+	.	.	.	.
